High-throughput results as filed in PubChem.
A selection: hits, their analogues and other compounds. The true share with any hit is near 1.4%.
JNK3 inh – inhibitors of human JNK3 kinase | P53779 | purified JNK3 kinase activity, HTS | inhibition, % at 8 µM | 0.61% of 60,000 active | AID 746; in the data active means inhibition above about 17%;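 further: 0% = DMSO and 100% = reference inhibitor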
Htt clearance – compounds clearing mutant huntingtin protein. inhibition, % at 1.5 µM. 0.42% of 47,000 active. AID 853. HeLa Exon1htt(103Q)mCFP, aggregate imaging; zero = plate's median compound well;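 active means inhibition of aggregate fluorescence above about 70%, also judged a hit by eye on the cell image, limit read from the data, passing the limit was not always enough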;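 further: cells exposed to compound for three days before fixation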
PKA kinase inh – inhibitors of human protein kinase A; P17612; PKA Kemptide phosphorylation, Kinase-Glo ATP luminescence; inhibition, % at 6 µM; 0.1% of 65,000 active;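 active means inhibition above the screen-wide mean inhibition plus 3 SD, cut at about 21% in these data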
ROCK2 blocker – blocks human Rho kinase 2 activity; inhibition, % at 6 µM; 0.35% of 60,000 active; purified ROCK2, Kinase-Glo ATP depletion luminescence;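 active means inhibition above the screen-wide mean inhibition plus 3 SD, cut at about 18% in these data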;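 further: plate controls were DMSO wells for no effect and Y-27632 control wells after no-enzyme background subtraction for full effect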
SK-BR-3 tox 24h – SK-BR-3 proliferation inhibitors. SK-BR-3 viability, CellTiter-Glo ATP luminescence, 24 h; hits give low values. viability, % at 10 µM. 0.47% of 41,000 active;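 active means viability at or below the median of all test compounds minus 3 SD, in both replicates if run twice, cut at about 45% in these data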;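 further: 100% = median untreated cell wells and 0% = median positive control drug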
HER2 expr 66K – Her2 kinase expression inhibition. P04626. SKBR-3 HER2 protein level, AlphaScreen, 18-24 h; hits give low values. HER2 level % of control, % at 10 µM. 0.69% of 65,000 active. AID 645;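 active means HER2 level under 5% of the carrier-only control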;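 further: 100% = DMSO carrier and 0% = 500 nM PU-H71 HSP90 inhibitor; lower value means stronger loss of Her2 protein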
* marks the source's active call; other numbers are inactive results.

Screening O=C(c1n[nH]c(=O)c2ccccc12)N1CCN(c2ccc(F)cc2)CC1 returned JNK3 inh -2, Htt clearance -4, PKA kinase inh 8, ROCK2 blocker 4 and HER2 expr 66K 97.
N#CCSc1nc2cc(C(=O)N3CCC(C(N)=O)CC3)ccc2c2nc3ccccc3n12 was read as JNK3 inh 2, Htt clearance -50, PKA kinase inh 3, ROCK2 blocker 3 and HER2 expr 66K -1.2*.
CCC(CC)c1nnc(NC(=O)c2c(C)nn(Cc3ccccc3Cl)c2C)s1 was read as Htt clearance 17.
CC1(C)CC(=O)C2(CC3=C(CC(C)(C)CC3=O)O2)C(=O)C1 was read as JNK3 inh -2, Htt clearance -10, PKA kinase inh 2, ROCK2 blocker 2, SK-BR-3 tox 24h 90 and HER2 expr 66K -33*.
`Cc1csc(SCC(=O)NC(=O)NCc2ccccc2)n1` gave JNK3 inh 2, Htt clearance 78*, PKA kinase inh 2, ROCK2 blocker -1 and HER2 expr 66K 109.
For COc1ccc(S(=O)(=O)n2nc(-c3cc(OC)c(OC)c(OC)c3)cc2N)cc1OC the results were JNK3 inh 6, PKA kinase inh 4, ROCK2 blocker 5 and HER2 expr 66K 93.
Screening CCOC(=O)c1c(C)oc2c1c(C(c1ccncc1)N1CCOCC1)c(O)c1ccccc12 (configuration not stated) returned JNK3 inh 0, PKA kinase inh 5, ROCK2 blocker 4 and HER2 expr 66K -12*.
O=S(=O)(c1ccc(Oc2ccc(S(=O)(=O)N3CCOCC3)cc2)cc1)N1CCOCC1 was read as JNK3 inh 4, PKA kinase inh 4, ROCK2 blocker 5, SK-BR-3 tox 24h 112 and HER2 expr 66K 63.
Screening COc1ccc(NC(=O)c2cc(-c3ccc(OC)c(OC)c3)on2)cc1OC returned JNK3 inh -8, Htt clearance 30, PKA kinase inh -5, ROCK2 blocker -5, SK-BR-3 tox 24h 93 and HER2 expr 66K 98.
`Fc1ccc(-c2csc3ncnc(Nc4ccc(N5CCOCC5)cc4)c23)cc1` gave Htt clearance 4.
Screening Cn1nnc2cc(C(=O)N3CCN(c4ccccc4)CC3)ccc21 returned JNK3 inh -9, Htt clearance 80*, PKA kinase inh 7, ROCK2 blocker 9, SK-BR-3 tox 24h 92 and HER2 expr 66K 100.
CCNC(=O)c1ccccc1NC(=O)c1cccc(S(=O)(=O)N2CCC(C)CC2)c1 was read as JNK3 inh -4, Htt clearance 40, PKA kinase inh 10, ROCK2 blocker 6, SK-BR-3 tox 24h 57 and HER2 expr 66K 95.
For O=C(Cc1ccccc1)NCc1nc2ccccc2[nH]1 the results were JNK3 inh 3, Htt clearance 88*, PKA kinase inh 0, ROCK2 blocker 2 and HER2 expr 66K 97.
For Cc1cccc(OCC(=O)Nc2cc(C)ccc2O)c1 the results were JNK3 inh 2, Htt clearance 85*, PKA kinase inh 2, ROCK2 blocker 1, SK-BR-3 tox 24h 94 and HER2 expr 66K 52.
`c1coc(CNc2ncnc3sc4c(c23)CCCCC4)c1` gave JNK3 inh 11, PKA kinase inh 9, ROCK2 blocker 18* and HER2 expr 66K 77.
Screening Cc1ccc2c(c1)N(CC(=O)OC(CC(C)C)C(=O)NC1CCCC1)C(=O)CO2 (configuration not stated) returned JNK3 inh -5, PKA kinase inh -1, ROCK2 blocker -1, SK-BR-3 tox 24h 84 and HER2 expr 66K -24*.
For Nc1nnnn1/N=C/C(Br)=C/c1ccccc1 the results were JNK3 inh 1, Htt clearance -140, PKA kinase inh 10, ROCK2 blocker 6, SK-BR-3 tox 24h 180 and HER2 expr 66K -20*.
C=CS(=O)(=O)c1ccc(Oc2ccc(S(=O)(=O)C=C)cc2)cc1 was read as JNK3 inh 8, PKA kinase inh 8, ROCK2 blocker 5, SK-BR-3 tox 24h inconclusive and HER2 expr 66K -22*.
Screening COc1cc(C(=O)NCc2cn3cccc(C)c3n2)cc(OC)c1OC returned JNK3 inh -2, Htt clearance -1, PKA kinase inh -4, ROCK2 blocker 1 and HER2 expr 66K 94.
Cc1ccc2c(c1)N(CC(=O)NCc1cccs1)C(=O)CO2 was read as PKA kinase inh 1, SK-BR-3 tox 24h 86 and HER2 expr 66K 117.
O=S(=O)(c1ccc(Cl)c(C(F)(F)F)c1)N1CCN(CC(O)COCC2CCCO2)CC1 (configuration not stated) was read as JNK3 inh -2, PKA kinase inh 4, ROCK2 blocker 1 and HER2 expr 66K 91.
Screening CCOc1ccc(-c2[nH]ncc2Oc2ccccc2OCC)c(O)c1 returned JNK3 inh -4, Htt clearance 30, PKA kinase inh 6, ROCK2 blocker 2, SK-BR-3 tox 24h 90 and HER2 expr 66K -18*.
Screening Cc1ccc2nc(CCc3nc4ccc(C)cc4o3)oc2c1 returned JNK3 inh 7, PKA kinase inh 12, ROCK2 blocker -4, SK-BR-3 tox 24h 60 and HER2 expr 66K 121.
`CCOC(=O)c1ccc(-n2nc(C(F)(F)F)c3c(C)cc(=O)oc32)cc1` gave Htt clearance 56.
Screening CCOP(=O)(c1ccc(N(C)C)cc1)C(O)c1cc(OC)c(OC)c(OC)c1 (configuration not stated) returned JNK3 inh -13, Htt clearance 12, PKA kinase inh 4, ROCK2 blocker -1, SK-BR-3 tox 24h 81 and HER2 expr 66K 103.
Screening Cc1ccc(S(=O)(=O)NCCc2ccncc2)cc1 returned JNK3 inh -7, PKA kinase inh 5, ROCK2 blocker 0 and HER2 expr 66K 86.
For CCN(CC)CCn1c(NCc2ccc(OC)cc2)nc2ccccc21 the results were JNK3 inh 0, Htt clearance 86*, PKA kinase inh 7, ROCK2 blocker 8, SK-BR-3 tox 24h 79 and HER2 expr 66K 115.
`CCC(C(=O)Nc1ccccc1OC)n1c(C(=O)OC)cc2ccsc21` (configuration not stated) gave JNK3 inh -2, PKA kinase inh -5, ROCK2 blocker -5 and HER2 expr 66K 55.
`N#Cc1cccc(NC(=O)NCCc2c[nH]c3ccccc23)c1` gave JNK3 inh -2, PKA kinase inh 8, ROCK2 blocker 22* and HER2 expr 66K 91.
For CCOC(=O)c1c(NC(=O)c2csc(C)c2)sc(C(C)=O)c1C the results were JNK3 inh 3, Htt clearance 78*, PKA kinase inh 3, ROCK2 blocker -3, SK-BR-3 tox 24h 89 and HER2 expr 66K 84.
N#CCSc1nc2ccccc2c(=O)n1CCC(=O)NC1CCCCC1 was read as JNK3 inh -2, Htt clearance 16, PKA kinase inh -1, ROCK2 blocker -8 and HER2 expr 66K 93.
